According to PubChem BioAssay:
Activity calls are given as the source filed them. How the calls were made is not given here.

Assay: inhibitors of hydroxyurea-induced Chk1 phosphorylation, primary screen, imaging, HeLa, phospho-Chk1 nuclear intensity (AID 1187); further: test concentration not given here
Conditions: hydroxyurea-induced phospho-Chk1 immunofluorescence imaging, higher = more signal
With `O=C(C1N=C(c2ccc(OCCCO)cc2)N(c2ccccc2)O1)N1CCOCC1` (configuration not stated) the z-score was -0.262 (inactive). In the case of `CC(C)N1C(=O)c2ccccc2[C@](C)(C(=O)NCc2ccccc2)[C@@H]1c1ccc(CO)cc1`, the z-score is reported as 0.0578 (inactive). With `COCCn1c(C(=O)N2CCCC2)cc2c1C[C@H]1CN(C(=O)c3ccccc3)[C@@](Cc3ccc(F)cc3)(C(=O)OC)[C@@H]21` the z-score was 0.375 (inactive). In the case of `C=C(/C(=C/C[C@@H](OC(C)=O)c1ccc(OCCO)cc1)c1cnc2ccccc2c1)C(C)C`, the z-score is reported as -0.163 (inactive). With `[N-]=[N+]=NCc1ccccc1C[C@]1(C(=O)N2CCOCC2)N=C(c2ccc(OCCCO)cc2)O[C@H]1c1ccccc1N=[N+]=[N-]` the z-score was -0.635 (inactive). In the case of `CC(=O)NCCCC[C@@H]1NC(=O)[C@@H]2C[C@H](C(=O)NCCCCCCNC(=O)CS)[C@H](c3cccc(OCCO)c3)N2C1=O`, the z-score is reported as -0.0198 (inactive). For `C=CCOC(=O)[C@@H]1[C@H]2C(=O)O[C@H](c3ccccc3)[C@H](c3ccccc3)N2[C@H](c2ccc(OCCOC(=O)[C@@H]3C[C@@H]4C(=O)N[C@@H](CCCC[N+](C)(C)C)C(=O)N4[C@@H]3c3cccc(OCCO)c3)cc2)[C@@]12C(=O)Nc1ccc(I)cc12`, the z-score was 0.16 (inactive). In the case of `CC(C)C[C@H]1NC(=O)[C@@]23C(=O)N[C@@H](Cc4ccccc4)C2[C@H](C)[C@@]2(C)O[C@H]2C3/C=C/C/C=C\CNC(=O)[C@H](Cc2ccccc2)NC1=O` (some centres not stated), the z-score is reported as 0.426 (inactive). In the case of `C=CCN1C(=O)[C@]2(O[C@H](CCO)[C@@H]([Si](C)(C)c3ccc(OC)cc3)[C@@H]2C)c2cc(N3C(=O)c4cccc5cccc3c45)ccc21`, the z-score is reported as -1.91 (inactive). For `O=C1OCC=C[C@H]2OC34C=CCN(c5ccc6ccccc6c5)C(=O)[C@H]3N(CCCCCCO)C(=O)[C@@H]4[C@@H]12` (some centres not stated), the z-score was -0.572 (inactive). For `CC(=O)N1Cc2ccccc2C[C@@]2(COC(c3ccc(OCCCO)cc3)=N2)C1=O`, the z-score was -1.12 (inactive). For `CCCCCC1=C2CNC(CCC)(C(=O)OC)C=C2C(C)C1=O` (configuration not stated), the z-score was 0.466 (inactive). For `COC(=O)[C@@]1(Cc2ccc(OC)cc2)[C@H]2c3cc(C(=O)N4CCCC4)n(Cc4ccc(OC)c(OC)c4)c3C[C@H]2CN1C(=O)c1ccccc1`, the z-score was 0.699 (inactive). For `CCCC[C@H]1OB(O)C[C@H]2C1=C(COc1ccccc1)C[C@H]1C(=O)N(C)C(=O)[C@H]12`, the z-score was 0.201 (inactive). In the case of `C=C(CCCC)C(=O)CC[C@H](OC(C)=O)c1cccc(OCCO)c1`, the z-score is reported as -0.148 (inactive). In the case of `CCCCC(O)C1C=CC2C(=O)N(c3ccccc3)C(=O)C2N1Nc1ccccc1F` (configuration not stated), the z-score is reported as -0.0522 (inactive). With `CN(C)CCCCCCNC(=O)[C@@H]1C[C@@H]2C(=O)N[C@@H](CCCCN)C(=O)N2[C@@H]1c1cccc(OCCO)c1` the z-score was -0.785 (inactive). In the case of `O=C(NCc1ccccc1)[C@@H]1c2ccccc2C(=O)N(CC23CC4CC(CC(C4)C2)C3)[C@H]1c1ccc(CO)cc1`, the z-score is reported as -0.338 (inactive). With `COc1ccc(C(=O)Nc2ccc(CN3C(=O)[C@@]4(O[C@@H](CCn5cc([C@H](O)c6ccccc6)nn5)[C@H]([Si](C)(C)c5ccc(OC)cc5)[C@H]4C)c4ccccc43)cc2)cc1` the z-score was -0.348 (inactive). For `C=C/C=C/[C@H]1C(=C)CN([C@@H](Cc2ccccc2)C(=O)OC)[C@@H]1[C@H](O)Cc1ccccc1`, the z-score was -0.368 (inactive). In the case of `CCCCCN1CC=CC23O[C@@H]4/C=C\CCCOC(=O)C4[C@H]2C(=O)N(C(CO)C(C)C)[C@@H]3C1=O` (some centres not stated), the z-score is reported as -0.33 (inactive). With `CS(=O)(=O)CCOC(=O)C1=CC(CCCO)=CC(c2ccc(CN3CCCC3)cc2)N(Cc2cc3c(cc2Br)OCO3)C=C1C(=O)OCCS(C)(=O)=O` (configuration not stated) the z-score was -0.549 (inactive). For `C=CC[C@]1(C(=O)NCCCOC)N=C(c2ccc(OCCCO)cc2)O[C@H]1c1ccccc1N=[N+]=[N-]`, the z-score was 0.0181 (inactive). With `[N-]=[N+]=NCc1ccccc1[C@@H]1OC(c2ccc(OCCCO)cc2)=N[C@]1(CCS(=O)(=O)c1ccccc1)C(=O)NCc1ccccc1` the z-score was -0.126 (inactive). With `CCCC=C(CCC)[C@@H](NC(=O)Oc1ccc(F)cc1)c1ccc(C(=O)OC)cc1` the z-score was 0.34 (inactive). For `CCCCCN1CC=CC23O[C@@H]4/C=C\CCCOC(=O)C4[C@H]2C(=O)N(CCCO)[C@@H]3C1=O` (some centres not stated), the z-score was -0.426 (inactive). With `CC(C)(C)OC(=O)CC[C@@]1(C(N)=O)N=C(c2ccc(OCCCO)cc2)O[C@@H]1c1ccccc1` the z-score was -0.0302 (inactive).
